# Experimental data reported in PubChem BioAssay.
# Results filed as inconclusive are left out. Calls of active or inactive are those of the source.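 Rule for the calls, unless noted: active = at least 20% inhibition of 6-phosphogluconate dehydrogenase activity; inactive = the rest.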
# Experiments:
# [1] = molecular target: 6-phosphogluconate dehydrogenase, decarboxylating (Homo sapiens) (UniProt P52209); experiment: 6PGD enzyme inhibitors, primary screen, biochemical, human, recombinant enzyme, NADPH absorbance (AID 1159550); settings: recombinant 6PGD, NADPH absorbance 341 nm; at 10 µM; stronger effect = higher value
# 6-phosphogluconate dehydrogenase, decarboxylating (Homo sapiens), sequence (P52209 whole entry, looked up): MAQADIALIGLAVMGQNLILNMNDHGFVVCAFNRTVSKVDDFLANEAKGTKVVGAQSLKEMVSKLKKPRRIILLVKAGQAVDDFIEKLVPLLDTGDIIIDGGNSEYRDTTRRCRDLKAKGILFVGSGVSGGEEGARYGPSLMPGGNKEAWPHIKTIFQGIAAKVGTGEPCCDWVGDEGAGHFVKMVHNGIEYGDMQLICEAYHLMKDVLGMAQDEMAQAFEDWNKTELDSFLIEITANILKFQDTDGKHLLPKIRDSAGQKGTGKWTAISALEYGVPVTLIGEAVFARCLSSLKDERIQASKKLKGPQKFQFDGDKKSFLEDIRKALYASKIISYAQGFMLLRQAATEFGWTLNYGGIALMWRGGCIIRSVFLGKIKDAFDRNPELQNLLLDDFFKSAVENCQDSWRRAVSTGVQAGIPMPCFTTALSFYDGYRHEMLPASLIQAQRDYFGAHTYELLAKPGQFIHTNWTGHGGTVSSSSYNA
# [2] = molecular target: NAD(+) hydrolase SARM1 (Homo sapiens) (UniProt Q6SZW1); experiment: SARM1 TIR NADase inhibitors, cell lysate, NAD-Glo luminescence (AID 1508614;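 active = compound whose remaining NAD level is above about 45 nM, limit read from the data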;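 note: higher remaining NAD means stronger inhibition of SARM1 NADase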); settings: SAM-TIR HEK293T lysate NADase, at 1 µM, stronger effect = higher value
# NAD(+) hydrolase SARM1 (Homo sapiens), sequence (Q6SZW1 whole entry, looked up, the tested form may be a part): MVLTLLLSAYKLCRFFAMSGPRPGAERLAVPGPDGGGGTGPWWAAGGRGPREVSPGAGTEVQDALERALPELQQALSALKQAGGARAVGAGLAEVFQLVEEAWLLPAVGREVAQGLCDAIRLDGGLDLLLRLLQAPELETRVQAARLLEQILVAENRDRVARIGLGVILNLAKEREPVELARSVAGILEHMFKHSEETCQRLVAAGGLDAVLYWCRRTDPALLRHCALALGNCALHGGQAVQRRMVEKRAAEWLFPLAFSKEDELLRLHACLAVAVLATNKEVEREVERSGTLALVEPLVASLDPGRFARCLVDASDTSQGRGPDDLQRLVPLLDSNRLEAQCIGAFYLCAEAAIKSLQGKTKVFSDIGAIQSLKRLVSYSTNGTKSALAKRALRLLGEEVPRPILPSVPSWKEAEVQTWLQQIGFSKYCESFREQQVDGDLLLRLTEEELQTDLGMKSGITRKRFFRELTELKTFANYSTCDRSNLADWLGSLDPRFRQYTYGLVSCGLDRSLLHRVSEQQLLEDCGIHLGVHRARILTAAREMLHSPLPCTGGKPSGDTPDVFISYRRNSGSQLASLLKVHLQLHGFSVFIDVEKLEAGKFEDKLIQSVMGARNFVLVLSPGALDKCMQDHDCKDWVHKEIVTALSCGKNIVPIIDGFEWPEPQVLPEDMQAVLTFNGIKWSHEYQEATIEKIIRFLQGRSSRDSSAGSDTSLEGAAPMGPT
# [3] = molecular target: Mitogen-activated protein kinase 7 (Homo sapiens) (UniProt Q13164); experiment: ERK5 transactivation activators in reporter cells, primary screen, cell-based, HTS (AID 1508626;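 active = luciferase signal above three times the same-plate solvent-only control wells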;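 note: luciferase driven by Gal4-ERK5 fusion binding five Gal4 sites before minimal TATA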); settings: HeLa Gal4-ERK5 transactivation, 18 h, at 5 µM, stronger effect = higher value
# Mitogen-activated protein kinase 7 (Homo sapiens), sequence (Q13164 whole entry, looked up, the tested form may be a part): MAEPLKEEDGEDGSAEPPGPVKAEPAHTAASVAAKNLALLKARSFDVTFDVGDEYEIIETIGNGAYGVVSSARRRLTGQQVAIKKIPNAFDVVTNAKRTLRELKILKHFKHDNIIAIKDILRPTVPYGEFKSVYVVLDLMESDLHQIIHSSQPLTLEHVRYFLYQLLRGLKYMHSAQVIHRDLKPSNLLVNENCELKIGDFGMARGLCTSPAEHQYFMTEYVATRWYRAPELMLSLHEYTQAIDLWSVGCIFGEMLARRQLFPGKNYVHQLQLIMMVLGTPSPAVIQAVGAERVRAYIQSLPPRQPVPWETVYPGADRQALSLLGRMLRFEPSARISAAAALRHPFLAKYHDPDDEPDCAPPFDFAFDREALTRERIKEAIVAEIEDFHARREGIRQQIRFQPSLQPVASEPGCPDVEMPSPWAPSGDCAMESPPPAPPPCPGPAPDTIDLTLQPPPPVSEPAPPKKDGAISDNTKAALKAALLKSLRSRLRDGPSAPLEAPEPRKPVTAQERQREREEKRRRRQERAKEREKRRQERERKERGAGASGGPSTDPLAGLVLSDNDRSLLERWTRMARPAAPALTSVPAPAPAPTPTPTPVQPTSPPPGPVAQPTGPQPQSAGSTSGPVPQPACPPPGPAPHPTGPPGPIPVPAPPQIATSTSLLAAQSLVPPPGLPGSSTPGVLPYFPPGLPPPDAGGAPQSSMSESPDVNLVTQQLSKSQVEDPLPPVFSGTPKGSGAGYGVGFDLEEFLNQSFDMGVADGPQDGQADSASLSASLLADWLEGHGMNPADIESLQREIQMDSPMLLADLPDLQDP
# [4] = molecular target: ATP-dependent translocase ABCB1 (Homo sapiens) (UniProt P08183); experiment: MDR1 (ABCB1) efflux transporter inhibition, cell-based (AID 377; in the data active = fluorescence slope change above about 50%); settings: MDR1-expressing cells, fluorescent substrate accumulation slope; stronger effect = higher value; concentration not given here
# ATP-dependent translocase ABCB1 (Homo sapiens), sequence (P08183 whole entry, looked up): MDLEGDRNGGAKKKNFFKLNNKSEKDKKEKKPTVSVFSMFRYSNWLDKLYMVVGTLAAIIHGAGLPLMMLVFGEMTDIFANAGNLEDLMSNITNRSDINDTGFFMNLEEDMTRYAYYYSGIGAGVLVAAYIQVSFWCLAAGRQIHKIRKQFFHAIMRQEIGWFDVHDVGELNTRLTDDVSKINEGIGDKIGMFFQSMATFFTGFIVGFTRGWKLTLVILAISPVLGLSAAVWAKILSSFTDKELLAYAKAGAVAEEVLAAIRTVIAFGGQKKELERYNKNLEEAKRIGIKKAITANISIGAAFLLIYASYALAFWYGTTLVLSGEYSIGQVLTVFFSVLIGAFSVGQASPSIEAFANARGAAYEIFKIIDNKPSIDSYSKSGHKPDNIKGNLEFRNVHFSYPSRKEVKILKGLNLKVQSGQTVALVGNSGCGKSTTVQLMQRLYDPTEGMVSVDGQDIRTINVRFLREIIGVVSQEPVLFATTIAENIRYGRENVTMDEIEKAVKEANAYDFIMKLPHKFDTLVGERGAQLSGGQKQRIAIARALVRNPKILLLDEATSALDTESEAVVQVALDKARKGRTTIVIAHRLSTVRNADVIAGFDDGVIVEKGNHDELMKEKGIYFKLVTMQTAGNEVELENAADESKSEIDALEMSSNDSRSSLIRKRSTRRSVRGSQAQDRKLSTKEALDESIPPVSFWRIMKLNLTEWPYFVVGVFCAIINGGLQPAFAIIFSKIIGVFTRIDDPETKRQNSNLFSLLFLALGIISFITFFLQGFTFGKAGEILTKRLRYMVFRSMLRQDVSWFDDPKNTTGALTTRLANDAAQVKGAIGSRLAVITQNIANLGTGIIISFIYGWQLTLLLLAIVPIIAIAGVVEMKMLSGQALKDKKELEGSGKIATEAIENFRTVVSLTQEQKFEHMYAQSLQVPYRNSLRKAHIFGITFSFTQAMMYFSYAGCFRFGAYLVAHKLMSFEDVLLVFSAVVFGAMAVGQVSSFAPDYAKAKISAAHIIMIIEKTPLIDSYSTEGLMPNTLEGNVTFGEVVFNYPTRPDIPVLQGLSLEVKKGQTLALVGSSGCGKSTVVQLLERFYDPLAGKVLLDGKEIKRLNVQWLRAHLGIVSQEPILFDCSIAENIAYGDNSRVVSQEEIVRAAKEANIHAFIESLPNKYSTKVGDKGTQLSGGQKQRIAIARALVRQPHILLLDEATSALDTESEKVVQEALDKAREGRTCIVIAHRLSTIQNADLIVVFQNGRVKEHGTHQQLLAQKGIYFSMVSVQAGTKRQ
# [5] = hESC survival regulators, cell-based (AID 493140; call rule not given here;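 note: cells exposed to compounds for four days before counting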); settings: human embryonic stem cell survival screen; stronger effect = higher value
# [6] = liver-stage malaria parasite growth inhibition, primary screen, cell-based, HepG2, luciferase luminescence, HepG2 viability (AID 624349; in the data active = parasite load remaining mostly below about 12%, no sharp cut-off; inactive = mostly above about 10%;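 note: 100% = mean of DMSO negative control wells on the same plate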); settings: P. berghei liver stage in HepG2, luciferase luminescence, concentration not given here; parasite load remaining: stronger effect = lower value; viability: measured here: HepG2 viability without parasites
# [7] = sensitizers of A549 cells to miR-34 induction, primary screen, imaging, A549 dox-inducible miR-34, nuclei and caspase counts (AID 1347080;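 active = compounds whose cell count with miR-34 switched on is under 0.7 times the count with it off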); settings: A549 miR-34 inducible, Hoechst nuclei count, 48 h
smiles,measurement,setting,value
CC(C)CCC[C@@H](C)[C@H]1CC[C@H]2[C@@H]3CC=C4C[C@@H](O)CC[C@]4(C)[C@H]3CC[C@]12C,inhibition,[1],2.5% (inactive)
same,remaining NAD,[2],10 nM (inactive)
same,luciferase signal,[3],52 AU (inactive)
CCC(C)C(=O)OC1[C@@H]2CC3=C4CC(=O)O[C@@H](c5ccoc5)[C@]4(C)CCC3[C@@](C)(C2=O)[C@@H](CC(=O)OC)C1(C)C (some centres not stated),inhibition,[1],6.33% (inactive)
same,luciferase signal,[3],116 AU (inactive)
Nc1nc(N)c2nc(CNc3ccc(C(=O)N[C@@H](CCC(=O)O)C(=O)O)cc3)cnc2n1,inhibition,[1],-4.2% (inactive)
same,remaining NAD,[2],10 nM (inactive)
CN(C)CC/C=C1/c2ccccc2Sc2ccc(Cl)cc21,fluorescence slope change,[4],115% (active)
same,survival,[5],1.25 (inactive)
same,parasite load remaining,[6],63.4% (inactive)
same,viability,[6],75.2%
same,inhibition,[1],-16.6% (inactive)
same,remaining NAD,[2],10 nM (inactive)
C1CCN2C[C@@H]3C[C@H](CN4CCCC[C@@H]34)[C@H]2C1,parasite load remaining,[6],83.5% (inactive)
same,viability,[6],82.9%
same,inhibition,[1],11% (inactive)
same,fold change,"[7]; stronger effect = lower value, cell number ratio, induced over uninduced",0.85 (inactive)
same,fold change,[7]; measured here: relative caspase fold change +Dox/-Dox,3.93
same,cell count,"[7]; measured here: total cells with miR-34 induction, stronger effect = lower value",10700
same,cell count,[7]; measured here: total cells without miR-34 induction,12500
same,luciferase signal,[3],68 AU (inactive)
C[C@@H]1O[C@@H](OC[C@H]2O[C@@H](Oc3c(-c4ccc(OCCO)c(OCCO)c4)oc4cc(OCCO)cc(O)c4c3=O)[C@H](O)[C@@H](O)[C@@H]2O)[C@H](O)[C@H](O)[C@H]1O,inhibition,[1],-5.09% (inactive)
same,remaining NAD,[2],10 nM (inactive)
same,luciferase signal,[3],72 AU (inactive)
CC(=O)[C@@]1(O)CC[C@H]2[C@@H]3C=C(Cl)C4=CC(=O)[C@@H]5C[C@@H]5[C@]4(C)[C@H]3CC[C@@]21C,inhibition,[1],3.58% (inactive)
same,remaining NAD,[2],10 nM (inactive)
same,luciferase signal,[3],32 AU (inactive)
